Assay results as given in PubChem BioAssay (NCATS).
Inconclusive results are not listed. Activity calls are given as the source filed them. Calls come from the whole dose curve; as a rule, active = well fitted cell-killing curve with a large enough effect; inconclusive = small, poorly fitted or top-dose-only effect, or effect the other way; inactive = no such curve, though single readings can be large or run the other way.

Assay: Quantitative High-Throughput drug screen in 47 multiple myeloma cell lines against the NCATS MIPE library collection: U266_ATCC cell viability assay (AID 1919864); note: nearly all actives have a fitted effect of over 35% in size
Details: U266 myeloma viability, CellTiter-Glo ATP luminescence, 48 h; series mostly up to 45.8 µM
Procedure, shortened: (§1)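 Cells were exposed to library compounds for 48 hours, after which ATP was measured by CellTiter-Glo. Signal was taken as median relative luminescence units.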
Potency is the fitted concentration of half-maximal effect.

SMILES | Potency
Cc1ccc(NC(=O)c2cccc(C(C)(C)C#N)c2)cc1Nc1ccc2ncn(C)c(=O)c2c1 | 18.7 µM (active)
COc1cc2c(cc1OC)CN(CCc1ccc(NC(=O)c3cccc4c(=O)c5cccc(OC)c5[nH]c34)cc1)CC2 | 9.35 µM (active)
Cc1c(CCOc2ccc(C(=O)O)cc2)c2cc(Cl)ccc2n1C(c1ccccc1)c1ccccc1 | 11.8 µM (active)
CCCn1c(=O)c2[nH]c(C34CC5CC3C[C@@H](C5)C4)nc2n(CCC)c1=O | inactive
COc1ccc(-c2ccc3c(N4CCOC[C@H]4C)nc(N4CCOC[C@H]4C)nc3n2)cc1CO | 0.0074 µM (active)
CCCCCCCc1ccc(CCc2cccc(O)c2C(=O)O)cc1 | inactive

Assay: Quantitative High-Throughput drug screen in 47 multiple myeloma cell lines against the NCATS MIPE library collection: XG6_PLB cell viability assay (AID 1919865); note: nearly all actives have a fitted effect of over 40% in size
Details: XG6 myeloma viability, CellTiter-Glo ATP luminescence, 48 h; series mostly up to 45.8 µM
Procedure, shortened: as §1

SMILES | Potency
NC(=O)C1CCCc2c1[nH]c1ccc(Cl)cc21 (stereo not given) | 20.9 µM (active)
Nc1ncnc2nc(-c3ccc(N4CCOCC4)nc3)cc(-c3cccc(Br)c3)c12 | 10.5 µM (active)
CNC(=O)c1ccc(C)c(-n2c(C)cc(OCc3ccc(F)cc3F)c(Br)c2=O)c1 | 16.6 µM (active)
COc1ccccc1[C@H](c1cccc2ccccc12)[C@@](C)(C#N)C(=O)N1CCC(c2cccc(C(F)(F)F)c2)CC1 | 4.69 µM (active)
CC(C)(Sc1ccc(CCN(CCCCC2CCCCC2)C(=O)NC2CCCCC2)cc1)C(=O)O | inactive
NC[C@H](O)c1ccc(O)c(O)c1 | inactive
Nc1nc2ccc(OC(F)(F)F)cc2s1 | inactive
O=C1CCC(N2C(=O)c3ccccc3C2=O)C(=O)N1 (stereo not given) | inactive
Cc1cc([C@@H](C)Nc2ccccc2C(=O)O)c2nc(N3CCOCC3)cc(=O)n2c1 | 1.91 µM (active)
Cc1cc2c(C(C)C)c(O)c(O)c(C=O)c2c(O)c1-c1c(C)cc2c(C(C)C)c(O)c(O)c(C=O)c2c1O | 7.43 µM (active)
Cc1cc2c(F)c(Oc3ncnn4cc(OC[C@@H](C)O)c(C)c34)ccc2[nH]1 | 0.743 µM (active)
Clc1ccc(Nc2nnc(Cc3ccncc3)c3ccccc23)cc1 | 2.09 µM (active)
CCn1c(-c2nonc2N)nc2cnc(Oc3cccc(NC(=O)c4ccc(OCCN5CCOCC5)cc4)c3)cc21 | 20.9 µM (active)
O=C1CCCC2=C1C(c1[nH]ncc1Cl)N=C(Nc1nc3ccccc3o1)N2 (stereo not given) | 23.5 µM (active)
COc1nc(-c2ccc3c(c2)OCO3)n(-c2ccc(NC(=O)CSc3ccccc3)cc2)n1 | inactive
O=c1ncn2nc(Sc3ccc(F)cc3F)ccc2c1-c1c(Cl)cccc1Cl | 13.2 µM (active)
Cc1ccc(NC(=O)c2cccc(C(C)(C)C#N)c2)cc1Nc1ccc2ncn(C)c(=O)c2c1 | 5.26 µM (active)
Cc1c(CCOc2ccc(C(=O)O)cc2)c2cc(Cl)ccc2n1C(c1ccccc1)c1ccccc1 | inactive
COc1ccc(-c2ccc3c(N4CCOC[C@H]4C)nc(N4CCOC[C@H]4C)nc3n2)cc1CO | 0.0148 µM (active)
Cc1cc(SCc2sc(-c3ccc(C(F)(F)F)cc3)nc2C)ccc1OCC(=O)O | inactive
CCC(=O)N[C@H]1CC[C@H](C(=O)N(C)c2ccc(-c3nc4ccccc4o3)cc2)C1 | 8.33 µM (active)

Assay: Quantitative High-Throughput drug screen in 47 multiple myeloma cell lines against the NCATS MIPE library collection: XG1_PLB cell viability assay (AID 1919866); note: nearly all actives have a fitted effect of over 35% in size
Details: CellTiter-Glo ATP, 48 h; series mostly up to 45.8 µM
Procedure, shortened: as §1

SMILES | Potency
NC(=O)C1CCCc2c1[nH]c1ccc(Cl)cc21 (stereo not given) | 16.6 µM (active)
Nc1ncnc2nc(-c3ccc(N4CCOCC4)nc3)cc(-c3cccc(Br)c3)c12 | 16.6 µM (active)
CNC(=O)c1ccc(C)c(-n2c(C)cc(OCc3ccc(F)cc3F)c(Br)c2=O)c1 | 6.62 µM (active)
COc1ccccc1[C@H](c1cccc2ccccc12)[C@@](C)(C#N)C(=O)N1CCC(c2cccc(C(F)(F)F)c2)CC1 | 3.32 µM (active)
CC(C)(Sc1ccc(CCN(CCCCC2CCCCC2)C(=O)NC2CCCCC2)cc1)C(=O)O | inactive
NC[C@H](O)c1ccc(O)c(O)c1 | inactive
O=C1CCC(N2C(=O)c3ccccc3C2=O)C(=O)N1 (stereo not given) | 3.72 µM (active)
Cc1cc([C@@H](C)Nc2ccccc2C(=O)O)c2nc(N3CCOCC3)cc(=O)n2c1 | 4.29 µM (active)
Cc1cc2c(C(C)C)c(O)c(O)c(C=O)c2c(O)c1-c1c(C)cc2c(C(C)C)c(O)c(O)c(C=O)c2c1O | 8.33 µM (active)
O=C1CCCC2=C1C(c1[nH]ncc1Cl)N=C(Nc1nc3ccccc3o1)N2 (stereo not given) | 2.96 µM (active)
NCCCC(N)(C(=O)O)C(F)F (stereo not given) | inactive
COc1nc(-c2ccc3c(c2)OCO3)n(-c2ccc(NC(=O)CSc3ccccc3)cc2)n1 | inactive
CCc1cncnc1N1CCN(Cc2nc3ccc(C(F)(F)F)cc3[nH]2)CC1 | 10.5 µM (active)
Cc1c(CCOc2ccc(C(=O)O)cc2)c2cc(Cl)ccc2n1C(c1ccccc1)c1ccccc1 | inactive
CCC(=O)N[C@H]1CC[C@H](C(=O)N(C)c2ccc(-c3nc4ccccc4o3)cc2)C1 | 6.62 µM (active)

Assay: Quantitative High-Throughput drug screen in 47 multiple myeloma cell lines against the NCATS MIPE library collection: VP6_DJ cell viability assay (AID 1919867); note: nearly all actives have a fitted effect of over 40% in size
Details: ATP luminescence, 48 h; series mostly up to 45.8 µM
Procedure, shortened: as §1

SMILES | Potency
NC(=O)C1CCCc2c1[nH]c1ccc(Cl)cc21 (stereo not given) | 3.32 µM (active)
CNC(=O)c1ccc(C)c(-n2c(C)cc(OCc3ccc(F)cc3F)c(Br)c2=O)c1 | 16.6 µM (active)
COc1ccccc1[C@H](c1cccc2ccccc12)[C@@](C)(C#N)C(=O)N1CCC(c2cccc(C(F)(F)F)c2)CC1 | 5.26 µM (active)
N#Cc1ccc(C(c2ccc(C#N)cc2)n2cncn2)cc1 | 16.6 µM (active)
CC(C)(Sc1ccc(CCN(CCCCC2CCCCC2)C(=O)NC2CCCCC2)cc1)C(=O)O | inactive
NC[C@H](O)c1ccc(O)c(O)c1 | 2.96 µM (active)
Nc1nc2ccc(OC(F)(F)F)cc2s1 | 18.7 µM (active)
Cc1cc([C@@H](C)Nc2ccccc2C(=O)O)c2nc(N3CCOCC3)cc(=O)n2c1 | 9.59 µM (active)
Cc1cc2c(C(C)C)c(O)c(O)c(C=O)c2c(O)c1-c1c(C)cc2c(C(C)C)c(O)c(O)c(C=O)c2c1O | 5.9 µM (active)
Clc1ccc(Nc2nnc(Cc3ccncc3)c3ccccc23)cc1 | 23.5 µM (active)
CCn1c(-c2nonc2N)nc2cnc(Oc3cccc(NC(=O)c4ccc(OCCN5CCOCC5)cc4)c3)cc21 | 8.33 µM (active)
O=C1CCCC2=C1C(c1[nH]ncc1Cl)N=C(Nc1nc3ccccc3o1)N2 (stereo not given) | 0.0935 µM (active)
Cc1ccc(N(CC2=NCCN2)c2cccc(O)c2)cc1 | inactive
O=c1ncn2nc(Sc3ccc(F)cc3F)ccc2c1-c1c(Cl)cccc1Cl | 9.35 µM (active)
COc1cc2c(cc1OC)CN(CCc1ccc(NC(=O)c3cccc4c(=O)c5cccc(OC)c5[nH]c34)cc1)CC2 | inactive
COc1ccc(-c2ccc3c(N4CCOC[C@H]4C)nc(N4CCOC[C@H]4C)nc3n2)cc1CO | 0.0066 µM (active)
CCC(=O)N[C@H]1CC[C@H](C(=O)N(C)c2ccc(-c3nc4ccccc4o3)cc2)C1 | 14.8 µM (active)
O=C(Nc1ccc(F)c(C(F)(F)F)c1)Nc1nnc(-c2ccncc2)s1 | 4.18 µM (active)
